# KCNQ2 pot: KCNQ2 (rat) channel potentiation. CHO-K1 KCNQ2, FluxOR thallium flux fluorescence; stronger effect = higher value. O88943. AID 2239. 0.54% of 310,000 active. B-score at 10 µM;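 active = fluorescence ratio B-score at least 3 SD of library B-scores, with initial fluorescence B-score within 3 of them, cut at about 5.3 in these data; same plate scores as AID 2156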;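 note: B-score of peak minus minimum over baseline fluorescence ratio after K+ and Tl+ stimulus; positive B-score means potentiation of KCNQ2 with more thallium influx and brighter signal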
# KCNQ2 inh: inhibitors of rat KCNQ2 potassium channel | B-score at 10 µM | CHO-K1 KCNQ2, FluxOR thallium flux, 20 min; stronger effect = lower value | AID 2156 | 1.1% of 310,000 active | O88943;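 active = fluorescence ratio B-score at most minus 3 library SDs, with starting brightness B-score within 2 library SDs, cut at about -5.5 in these data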
# Numbers without * were called inactive; i = inactive; . = no result shown. Rows were chosen to be rich in hits. Some 1.6% of all compounds tested hit in one or more screens of this group.
SMILES,KCNQ2 pot,KCNQ2 inh
CCCNC(=S)N1CCC(NC(=O)c2ccc(C)cc2)CC1,-7.3,-7.3*
CCN(CC)C(=O)Oc1ccc(Cl)c2cccnc12,.,i
CCN(CC)c1ccc(NC(=O)C2CCCC2)cc1,3.5,i
CCN1CCN(c2c(S(=O)(=O)c3ccc(C)c(C)c3)cnc3ccc(F)cc23)CC1,.,i
Cc1cccc(NC(=O)C2CCCN2S(=O)(=O)c2ccc(Cl)cc2)n1 (configuration not stated),.,i
O=C(O)c1ccccc1-c1ccccc1C(=O)NCc1ccccc1Cl,0.27,i
CC(=O)Nc1ccc(S(=O)(=O)N(C)Cc2cnn(C)c2)cc1,0.09,i
Cc1ccc(SCCC(=O)N/N=C/c2cccnc2)cc1,0.06,i
COc1ccc(C)cc1NC(=O)C(OC(=O)Cn1cnc2c1c(=O)n(C)c(=O)n2C)c1ccccc1 (configuration not stated),0.65,i
C=CCNC(=O)/C(C#N)=C/c1ccc(C(=O)O)cc1,0.4,i
C=CCn1c(SCC(=O)Nc2ccccc2)nc2scc(-c3cccs3)c2c1=O,.,i
CN1CCN(NC(=O)c2cc(-c3ccc(Br)s3)nc3ccccc23)CC1,-5.7,-5.7*
Cc1ccc(OCC(O)CNC2CCCC2)c(C)c1 (configuration not stated),.,i
N#C[C@H]1[C@H](c2ccccc2)[C@](C#N)(C(=O)c2ccccc2)[C@@H]2C=Cc3ccccc3N21,-8.6,-8.6*
CC(=O)Nc1ccc(NC(=O)CSc2nnc(-c3cc(C)[nH]n3)n2N)cc1,0.19,i
Cc1ccc(OCCN2CCN(c3ncnc4sc(C)c(C)c34)CC2)cc1,.,i
CC1(C)CN2C(=S)N(c3ccccc3)C(c3ccccc3)N2C1 (configuration not stated),-5.6,-5.6*
NC(=O)c1cccc2c3c([nH]c12)CCCC3,2.9,i
CC(C)c1ccc(OCC(=O)N(c2ccccn2)C2CCCCC2)cc1,.,i
COc1cc(OC)cc(C(=O)Nc2cccnc2)c1,1.1,i
COc1cccc(-c2nc(CS(=O)(=O)CC(=O)NC3CCCC3)c(C)o2)c1,.,i
O=C(NC(CSSCC(NC(=O)c1ccccc1)C(=O)O)C(=O)O)c1ccccc1 (configuration not stated),0.3,i
CCCc1cc(C(=O)N2CCN(c3ccccc3C)CC2)cs1,-5.7,-5.7*
O=C(NCc1ccccc1Cl)C1CCCN1C(=O)Nc1ccccc1 (configuration not stated),.,i
CC1CCN(C(=O)CSc2nc3c(c(=O)n(C)c(=O)n3C)n2C)CC1,1.4,i
SMILES,KCNQ2 pot,KCNQ2 inh
Cc1ccc(C)n1-c1ccc(C(=O)NN)s1,-5.7,-5.7*
CC1(C)SC2c3ccccc3C(=O)N2[C@@H]1C(=O)O (some centres not stated),.,i
COc1ccccc1CNC(=O)C1(c2ccc(Cl)cc2)CC1,-5.7,-5.7*
Cc1ccc(Sc2ccc(N)cn2)cc1,0.32,i
CN1CCN(C2=C(Cl)C(=O)C(c3cnc(N4CCCCC4)s3)=C(Cl)C2=O)CC1,-9,-9*
O=C(OCC#CCSc1nnc(-c2ccccc2)o1)c1cccs1,.,i
COc1ccc(Nc2ncnc3ccccc23)cc1,2.4,i
Cc1ccc2c(c1)-c1c(cnn1CC(=O)N1CCCN(Cc3ccccc3F)C1)CO2,-8.2,-8.2*
Cc1ccc(C)c(NC(=O)C(C)N2C(=O)c3ccccc3C2=O)c1 (configuration not stated),0.88,i
COc1ccc(-n2c(SCC(=O)Nc3cccc(S(N)(=O)=O)c3)nc3ccccc3c2=O)cc1OC,0.47,i
CC1CN(C(=O)CCC(=O)NCc2ccccc2Cl)c2ccccc2S1 (configuration not stated),-7.4,-7.4*
C=CCNC(=S)Nc1sc2c(c1C(=O)OCC)CC(C)(CC)OC2 (configuration not stated),9.9*,i
CC1(CCc2ccccc2)NC(=S)N(c2ccc(Cl)cc2)N1 (configuration not stated),.,i
CCN1CCc2nc3ccccc3c(C(=O)Nc3ccc(NC(C)=O)cc3)c2C1,0.89,i
O=C(N/N=C/c1ccccc1F)c1ccc(COc2ccccc2Cl)o1,.,i
N/C(=N\OC(=O)CCC1CCCCC1)c1ccc([N+](=O)[O-])cc1,0.03,i
Cn1cc(/C=C(\NC(=O)c2ccccc2Cl)C(=O)N2CCOCC2)c2ccccc21,-7,-7*
COc1ccc(-c2nc3ccccc3[nH]2)cc1,.,i
N#C/C(=C\c1cc(Cl)cc(Cl)c1O)C(=O)NC1CCCCC1,-5.7,-5.7*
CCN(CC)S(=O)(=O)c1cccc(-c2nnc(SCC#N)n2Cc2ccccc2)c1,-5.7,-5.7*
CC(=O)n1cc(N(C(=O)CCl)c2ccc([N+](=O)[O-])cc2)c2ccccc21,.,i
CN(C(=O)COC(=O)C(Cc1ccccc1)NC(=O)c1ccccc1)c1ccccc1 (configuration not stated),-5.7,-5.7*
NC(=O)c1ccc(NC(=O)COC(=O)CC(NC(=O)c2ccccc2Cl)c2ccccc2)cc1 (configuration not stated),.,i
COc1ccc(NC(=S)Nc2cnc3ccccc3c2)c(OC)c1,2.9,i
Cn1c(SCC(=O)N/N=C/c2ccc([N+](=O)[O-])s2)nnc1-c1ccc(Cl)cc1,0.65,i
SMILES,KCNQ2 pot,KCNQ2 inh
CC(C)[C@H](NC(=O)c1ccccc1)C(=O)OCC(=O)c1ccc(S(=O)(=O)N2CCCCC2)cc1,.,i
O=C(N=C1SC2CS(=O)(=O)CC2N1c1cccc(Cl)c1Cl)C1CCCO1 (configuration not stated),.,i
CC1=C(C(=O)OC2CCCC2)C(c2ccc(C)o2)C2=C(CC(c3cccs3)CC2=O)N1 (configuration not stated),-5.7,-5.7*
CCOCCCNC(=O)c1cc2c(-c3ccc(Cl)cc3)nn(C)c2s1,0.84,i
Cc1ccc(C)c(NC(=O)Cc2coc3cc4c(cc23)CCC4)c1,0.76,i
Cc1ccc(S(=O)(=O)C2(C(=O)N3CCN(c4ccccc4F)CC3)CC2)cc1,.,i
Cc1ccc(S(=O)(=O)Nc2cc(Cl)c(O)cc2C)cc1,.,i
O=C(c1ccc(S(=O)(=O)c2ccccc2Cl)c([N+](=O)[O-])c1)N1CCCCCC1,.,i
O=C(O)c1ccc(COc2c(F)c(F)cc(F)c2F)cc1,-9,-9*
O=C(Nn1c(C2CCCCC2)nc2ccccc2c1=O)c1ccc([N+](=O)[O-])cc1,0.79,i
CCCOc1ccc(CN(CCC#N)C(=S)NC(=O)c2ccccc2)cc1,7.1*,i
CC1CCc2sc(C(=O)NNC(=S)NCC3CCCO3)cc2C1 (configuration not stated),0.02,i
O=c1c2c(-c3cccs3)csc2ncn1/N=C/c1ccc(OC(F)F)cc1,-7.4,-7.4*
CNC(=O)c1sc(N2N=C3/C(=C/c4ccccc4)CCCC3C2c2ccccc2)nc1C (configuration not stated),-6.1,-6.1*
O=C(c1ccc(Cl)c(Cl)c1)N1CCC(=O)N(C(COCc2ccc(Cl)cc2)Cc2ccccc2)CC1 (configuration not stated),-5.9,-5.9*
Cc1ccccc1NC(C)C(=O)N/N=C/c1ccccc1OCc1cccc(Br)c1 (configuration not stated),-8.3,-8.3*
CCN(CC)C(=O)C1(P(=O)(c2ccccc2)c2ccccc2)CCC1,.,i

# Bioassay records as filed in PubChem.
